# Values joined by “and” are separate entries in the source; they are usually repeats but may differ in a detail not shown here. Identical values can stand only once. Records with an inconclusive call do not appear. A call without a number means that no potency is given here. Some structures have more than one record in an assay (separate samples or runs), and their calls can disagree. Active and inactive are the calls of the source. Calls follow the shape of the dose curve; as a rule, active = well fitted cell-killing curve with a large enough effect in the repeat runs; inconclusive = weak or mixed curves, or effect the other way; inactive = no such curve, though single readings can be large or run the other way.
# Assay: qHTS assay to identify small molecule agonists of the vitamin D receptor (VDR) signaling pathway - cell viability counter screen (AID 743224); also: nearly all actives have a fitted effect of over 50% in size
# Conditions: VDR-bla HEK293T viability, CellTiter-Glo luminescence, 16 h; series mostly up to 62.6 µM
# From the text: U.S. Tox21 Program National Center for Advancing Translational Sciences [NCATS] NIH Chemical Genomics Center [NCGC] U.S. Environmental Protection Agency [EPA] National Institutes of Environmental Health Sciences [NIEHS] National Toxicology Program [NTP] U.S. Food and Drug Administration [FDA] Tox21 Assay Overview: The vitamin D receptor (VDR), a member of nuclear hormone receptor superfamily, plays a critical role in calcium homeostasis and bone metabolism. It is also involved in cell differentiation and growth, and thrombogenicity. […] The cytotoxicity of the Tox21 compound library against the VDR-bla cell line was tested in parallel by measuring the cell viability using CellTiter-Glo assay (Promega, Madison, WI) in the same wells.
# Tox21 Assay Protocol Summary: VDR-bla cells were dispensed at 2,000 cells/6 uL/well into black wall/clear-bottom 1536-well plates using a Multidrop Combi (Thermo Fisher Scientific, Waltham, MA) dispenser. After the assay plates were incubated at a 37C and 5% CO2 for 4 h, 23 nL of compounds dissolved in DMSO, positive controls or DMSO only was transferred to the assay plate by a Pintool station (Kalypsys, San Diego, CA). The plates were incubated at 37C and 5% CO2 for 16 h. After 1 uL of LiveBLAzerTM B/G FRET substrate was added using a Bioraptr Flying Reagent Dispenser (FRD) workstation (Beckman Coulter, Indianapolis, IN, USA), the plates were incubated at room temperature for 2 h, and fluorescence intensity was measured by an Envision plate reader (PerkinElmer, Shelton, CT). For cell viability readout that measures cytotoxicity, 3 ul/well of CellTiter-Glo reagent was added into the assay plates using a FRD. After 30 min incubation at room temperature, the luminescence intensity in the plates was measured using a ViewLux (PerkinElmer) plate reader.
# Potency is read from the fitted curve at half-maximal effect.
row,SMILES,Potency
1,O=C(O)C(F)(F)C(F)(F)C(F)(F)C(F)(F)C(F)(F)C(F)(F)C(F)(F)C(F)(F)F,inactive
2,Cc1ncc(C[n+]2csc(CCO)c2C)c(N)n1,inactive
3,O=C(NCNC(=O)NC1C(=O)NC(=O)N1CO)NC1C(=O)NC(=O)N1CO (stereo not given),inactive
4,C[Si](Cn1cncn1)(c1ccc(F)cc1)c1ccc(F)cc1,12.7 µM (active)
5,O=C1c2ccccc2C(=O)N1SC(Cl)(Cl)Cl,19.2 µM (active) and 6.92 µM (active)
6,O=[N+]([O-])/C=C/c1ccccc1,49 µM (active)
7,CN[C@@H](C)[C@H](O)c1ccccc1,inactive
8,CC(C)CCON=O,inactive
9,C=C(C)C(=O)OCCCCOC(=O)C(=C)C,inactive
10,C1CS1,inactive
11,CC(Cc1ccccc1)NCc1ccccc1Cl (stereo not given),inactive
12,CCCCCCCCCCCC[N+](C)(C)CCOc1ccccc1,24.6 µM (active) and inactive
13,CC(C)(C)c1ccc(CCOc2ncnc3ccccc23)cc1,inactive
14,C[C@]12C=CC3=C4CCC(=O)C=C4CC[C@H]3[C@@H]1CC[C@@H]2O,inactive
15,C1CCNCC1,inactive
16,CCC(C)(C)c1ccc(O)c(C(C)(C)CC)c1,12.2 µM (active) and 11 µM (active)
17,CC(C)c1ccc(OP(=O)(Oc2ccc(C(C)C)cc2)Oc2ccc(C(C)C)cc2)cc1,inactive
18,CC(Oc1cccc(Cl)c1)C(=O)O (stereo not given),inactive
19,CC(CC(C(N)=O)(c1ccccc1)c1ccccc1)N(C)C (stereo not given),inactive
20,CCSCc1ccccc1OC(=O)NC,inactive

row,SMILES,Potency
1,C[C@H]1[C@@H]2Cc3ccc(O)cc3[C@@]1(C)CCN2C,inactive
2,Oc1cccc(Cl)c1,inactive
3,COC1CC(=C(c2cccs2)c2cccs2)C[N+](C)(C)C1 (stereo not given),inactive
4,CCOP(=S)(OCC)SCSc1cc(Cl)ccc1Cl,inactive
5,C#C[C@]1(O)CC[C@H]2[C@@H]3CCC4=CC(=O)CCC4=C3C=C[C@@]21CC,inactive
6,NC(=O)CF,inactive
7,CCCCCCCCP(=O)(O)O,inactive
8,CCCC[N+]1(C)[C@@H]2CC(OC(=O)[C@H](CO)c3ccccc3)C[C@H]1[C@@H]1O[C@@H]12 (stereo not given in full),inactive
9,OCCCl,inactive
10,O=C([O-])c1ccccn1.O=C([O-])c1ccccn1.O=C([O-])c1ccccn1.[Cr+3],inactive
11,C[C@@H]1C[C@@H]([C@H](O)CC2CC(=O)NC(=O)C2)C(=O)[C@@H](C)C1,inactive
12,CC(Oc1cc(Cl)c(Cl)cc1Cl)C(=O)O (stereo not given),inactive
13,CCC(=O)O[C@@H]1C=C2CCC3C(CCC4(C)C3CC[C@@H]4OC(=O)CC)C2CC1 (stereo not given in full),inactive
14,CC(C)(C)NCC(O)c1ccccc1Cl (stereo not given),inactive
15,CCOC(C(=O)OCCN(C)C)(c1ccccc1)c1ccccc1,inactive
16,CNC(=O)Oc1cccc(N=CN(C)C)c1,inactive
17,CC(C)(C#N)C(C)(C)C#N,inactive
18,CCOc1cccc(C2(N3CCN(c4ccccc4)CC3)CCC(C)CC2)c1 (stereo not given),inactive
19,O=[N+]([O-])c1cc(Cl)c(Cl)cc1Cl,inactive
20,CCC1(CCC(C)C)C(=O)NC(=O)NC1=O,inactive

# — PubChem BioAssay (Tox21)
